Data reported in the supplement of paper PMC13380429.

System: Vero E6 infected with SARS-CoV-2
Experiment: inhibition of SARS-CoV-2 cytopathic effect; higher = more antiviral protection, active = above 15
Conditions: 48 h

Measured: inhibition of SARS-CoV-2 cytopathic effect

C=C(CC)C(=O)c1ccc(OCC(=O)O)c(Cl)c1Cl [etacrynic-acid]
inactive: 1 nM 1.1% | 8.33 nM 2.25% | 100 nM 2.32% | 833.33 nM 4.17% | 10000 nM -6.97%

CC(=O)N(C)c1cc(-c2ccnc3c(C(=O)c4cccs4)cnn23)ccc1F [lorediplon]
inactive: 1 nM 0.42% | 8.33 nM -0.41% | 100 nM 1.97% | 833.33 nM 1.05% | 10000 nM 1.78%

CC(=O)N[C@H]1[C@H]([C@H](O)[C@H](O)CO)OC(C(=O)O)=C[C@@H]1NC(=N)N [zanamivir]
inactive: 1 nM 0.39% | 8.33 nM 0.16% | 100 nM -0.26% | 833.33 nM 2.6% | 10000 nM 2.28%

CCOC(=O)C1=C(C)NC(c2ccccc2)=C(C(=O)OCc2ccc([N+](=O)[O-])cc2)[C@@H]1C#Cc1ccccc1
inactive: 1 nM 2.05% | 8.33 nM -1.34% | 100 nM 0.42% | 833.33 nM 1.51% | 10000 nM 3.9%

Cc1ncc(C[n+]2csc(CCOP(=O)(O)OP(=O)(O)O)c2C)c(N)n1 [thiamine-pyrophosphate]
inactive: 1 nM 2.5% | 8.33 nM 1.37% | 100 nM -0.57% | 833.33 nM 2.37% | 10000 nM 0.01%

CC1(C)S[C@@H]2[C@H](NC(=O)COc3ccccc3)C(=O)N2[C@H]1C(=O)O [penicillin-v-potassium]
inactive: 1 nM -0.76% | 8.33 nM 1.87% | 100 nM -1.93% | 833.33 nM 1.76% | 10000 nM 0.08%

Oc1cccc(Nc2ccc(Nc3cccc(O)c3)nn2)c1 [beta-amyloid-synthesis-inhibitor]
inactive: 1 nM -0.67% | 8.33 nM 1.31% | 100 nM 0.24% | 833.33 nM 1.07% | 10000 nM 4.99%

NC(=O)c1cnc2[nH]ccc2c1N[C@@H]1[C@@H]2CC3C[C@H]1C[C@@](O)(C3)C2
inactive: 1 nM -1.55% | 8.33 nM -1.31% | 100 nM -1.46% | 833.33 nM -0.12% | 10000 nM -1.65%

C#CCC(Cc1cnc2nc(N)nc(N)c2n1)c1ccc(C(=O)N[C@@H](CCC(=O)O)C(=O)O)cc1 (stereo not given in full) [pralatrexate]
inactive: 1 nM 1.9% | 8.33 nM -0.71% | 100 nM -3.9% | 833.33 nM -4.99% | 10000 nM -6.91%

C[C@H](NC(=O)[C@@H](O)c1cc(F)cc(F)c1)C(=O)N[C@@H]1C(=O)N(C)c2ccccc2-c2ccccc21
inactive: 1 nM -3.7% | 8.33 nM -4.79% | 100 nM -8.67% | 833.33 nM -14% | 10000 nM -7.15%

C[C@]12CC[C@H]3[C@@H](CC[C@]4(O)C[C@@H](O)CC[C@]34C=O)[C@@]1(O)CC[C@@H]2C1=CC(=O)OC1 [K-strophanthidin]
inactive: 1 nM 0.01% | 8.33 nM 0.18% | 100 nM -5.59% | 833.33 nM -12.1% | 10000 nM -16.9%

CC1(C)S[C@@H]2[C@H](NC(=O)[C@H](N)c3ccccc3)C(=O)N2[C@H]1C(=O)O [ampicillin]
inactive: 1 nM 0.57% | 8.33 nM 1.76% | 100 nM -0.8% | 833.33 nM -1.53% | 10000 nM 0.38%

CC1(C)CCC(C)(C)c2cc(NC(=O)c3ccc(C(=O)O)cc3)ccc21 [tamibarotene]
inactive: 1 nM 4.56% | 8.33 nM 1.67% | 100 nM 1.5% | 833.33 nM 0.87% | 10000 nM 0.68%

Cc1cc(NCCO)nc(-c2ccc(Br)cc2)n1
inactive: 1 nM 1.81% | 8.33 nM -1.79% | 100 nM -0.15% | 833.33 nM 0.73% | 10000 nM -2.57%

O=C(/C=C/c1cccc(S(=O)(=O)Nc2ccccc2)c1)NO [belinostat]
inactive: 1 nM -1.11% | 8.33 nM 0.41% | 100 nM -1.26% | 833.33 nM -13.7% | 10000 nM -27.1%

CN(C)c1ccc(C(=C2C=CC(=[N+](C)C)C=C2)c2ccc(N(C)C)cc2)cc1 [crystal-violet]
inactive: 1 nM -0.43% | 8.33 nM 1.49% | 100 nM 0.27% | 833.33 nM -11.4% | 10000 nM -22.8%

CC(=O)OC[C@H]1O[C@@](COC(C)=O)(O[C@H]2O[C@H](COC(C)=O)[C@@H](OC(C)=O)[C@H](OC(C)=O)[C@H]2OC(C)=O)[C@@H](OC(C)=O)[C@@H]1OC(C)=O [sucrose-octaacetate]
inactive: 1 nM 0.66% | 8.33 nM 1.07% | 100 nM -1.24% | 833.33 nM -0.47% | 10000 nM -0.86%
